Records with an inconclusive call do not appear. Where a call stands in place of a potency, no number is given. Unmarked numbers belong to inactive results. The source made the active and inactive calls. Calls come from the whole dose curve; as a rule, active = well fitted cell-killing curve with a large enough effect in the repeat runs; inconclusive = weak or mixed curves, or effect the other way; inactive = no such curve, though single readings can be large or run the other way.
Potency is the fitted concentration of half-maximal effect.

A short description of this test: qHTS assay to identify small molecule antagonists of the progesterone receptor (PR) signaling pathway - cell viability counter screen (AID 1346798). Note: nearly all actives have a fitted effect of over 50% in size. Conditions: PR-UAS-bla HEK293T viability, CellTiter-Glo luminescence, 16 h; series mostly up to 92.4 µM; activity change, negative = cytotoxicity: at the top concentration. An excerpt:
National Center for Advancing Translational Sciences [NCATS]
NIH Chemical Genomics Center [NCGC]
U.S. Environmental Protection Agency [EPA]
National Institutes of Environmental Health Sciences [NIEHS]
National Toxicology Program [NTP]
U.S. Food and Drug Administration [FDA]
Progesterone receptor (PR), a nuclear hormone receptor, plays an important role in development, metabolic homeostasis and reproduction. It is activated by the steroid hormone progesterone. Endocrine disrupting chemicals (EDCs) and their interactions with steroid hormone receptors like PR causes disruption of normal endocrine function. To identify the compounds that inhibit PR signaling, a PR-UAS-bla GripTite cell line i.e. PR-UAS-bla HEK293T (Invitrogen, Carlsbad, CA, USA) containing a beta-lactamase reporter gene under the control of an UAS response element was used to screen Tox21 10K compound library. The cytotoxicity of the Tox21 compound library against the PR-bla cell line was tested in parallel by measuring the cell viability using CellTiter-Glo assay in the same wells.
Tox21 Assay Protocol Summary:
PR-UAS-bla HEK293T cells were dispensed at 3,000 cells/4 uL of assay medium containing 2% charcoal stripped FBS per well into black wall/clear-bottom 1536-well plates using a Multidrop Combi (ThermoFisher Scientific, Waltham, MA) dispenser. After the assay plates were incubated at a 37C and 5% CO2 for 4 hr, 23 nL of compounds dissolved in DMSO, positive controls or DMSO only was transferred to the assay plate by a Pintool station (Kalypsys, San Diego, CA), followed by addition of 1 uL of R5020 in assay medium using a Flying Reagent Dispenser (FRD, Aurora Discovery, San Diego, CA). The plates were incubated at 37C and 5% CO2 for 16 hr. Then 1 uL of LiveBLAzer B/G FRET substrate was added using a Flying Reagent Dispenser, the plates were incubated at room temperature for 2 hours, and fluorescence intensity was measured by an Envision plate reader (PerkinElmer, Shelton, CT). For cell viability readout that measures cytotoxicity, 4 uL/well of CellTiter-Glo reagent was added into the assay plates using a FRD. After 30 min incubation at room temperature, the luminescence intensity in the plates was measured using a ViewLux (PerkinElmer) plate reader.
Consider `CO[C@H]1C=CO[C@@]2(C)Oc3c(C)c(O)c4c(O)c(c(/C=N/N5CCN(C)CC5)c(O)c4c3C2=O)NC(=O)/C(C)=C\C=C[C@H](C)[C@H](O)[C@@H](C)[C@@H](O)[C@@H](C)[C@H](OC(C)=O)[C@@H]1C`, for which the Potency entry was “inactive”.

`C1CNCCN1`: the Potency entry is “inactive”.

For the molecule `Oc1cccc(O)c1`, the Potency entry was “inactive”.

Regarding `COC(=O)c1ccc(O)cc1`, the Potency result was “inactive”.

Consider `CC(C)Cc1ccc(C(C)C(=O)O)cc1` (stereo not given), for which the Potency entry is “inactive”.

As to `COc1ccccc1O`, the Potency entry was “inactive”.

With `CCN(CC)CCOC(=O)c1ccc(N)cc1`, the “activity change, negative = cytotoxicity” value is -9.91% [at 42.5 µM].

With `CC(C)(C)NCC(O)c1ccc(O)c(CO)c1` (stereo not given), the Potency entry was “inactive”.

For `Cc1cccc2ccccc12`, the Potency result was “inactive”.

`C=C(C)C(N)=O`: the Potency entry is “inactive”.

With `CCCCOCCOCCOC(C)=O`, the Potency entry is “inactive”.

In the case of `C[C@]12C[C@H](O)[C@H]3[C@@H](CCC4=CC(=O)CC[C@@]43C)[C@@H]1CC[C@@H]2C(=O)CO`, the “activity change, negative = cytotoxicity” value is 0.895%.

For `O=C(OCc1ccccc1)c1ccccc1`, the Potency entry was “inactive”.

`C=CC(=O)NC(C)(C)CS(=O)(=O)O`: the Potency entry is “inactive”.

With `CC(O)COc1ccccc1` (stereo not given), the Potency result was “inactive”.

Turning to `C/C=C/c1ccc(O)c(OC)c1`, the Potency entry was “inactive”.

For the molecule `NC(=O)N/N=C/c1ccc([N+](=O)[O-])o1`, the Potency result is “inactive”.

Consider `COc1ccccc1NC(=O)CC(C)=O`, for which the Potency entry was “inactive”.

As for `NC(=O)c1ccc([N+](=O)[O-])cc1Cl`, the Potency result was “inactive”.

`c1ccc2[nH]c(-c3cscn3)nc2c1`: the Potency entry was “inactive”.

As to `O=C1OC(c2ccc(O)cc2)(c2ccc(O)cc2)c2ccccc21`, the Potency result is “inactive”.

In the case of `CC1(C)O[C@@H]2[C@@H](CO[C@@]3(COS(N)(=O)=O)OC(C)(C)O[C@@H]23)O1`, the Potency entry was “inactive”.

In the case of `N[C@@H](Cc1c[nH]c2ccccc12)C(=O)O`, the Potency result is “inactive”.

Turning to `CCCCC/C(C=O)=C\c1ccccc1`, the Potency result was “inactive”.

Regarding `Nc1cccc(N)c1`, the Potency entry was “inactive”.

On to `OC[C@@H](O)[C@@H](O)[C@H](O)[C@H](O)CO`, for which the Potency entry is “inactive”.

On to `CC1=NN(c2ccccc2)C(=O)C1`, for which the Potency entry is “inactive”.

Regarding `CCCCCCCCCCCCCC(=O)OC(C)C`, the Potency result was “inactive”.

In the case of `CC(=O)OC/C=C(C)/C=C/C=C(C)/C=C/C1=C(C)CCCC1(C)C`, the Potency entry is “inactive”.

As to `COc1cc(O)c(C(=O)c2ccccc2)cc1S(=O)(=O)O`, the Potency entry is “inactive”.

Turning to `COCC(C)N` (stereo not given), the Potency entry was “inactive”.

As for `CC(C)(C)CC(C)(C)c1ccc(O)c(-n2nc3ccccc3n2)c1`, the Potency was 49.2 µM (active).

Regarding `NC(=O)N1c2ccccc2C=Cc2ccccc21`, the Potency entry was “inactive”.

In the case of `CCCCCCCCOc1ccc(C(=O)c2ccccc2)c(O)c1`, the Potency entry is “inactive”.

On to `O=[N+]([O-])c1ccc(O)cc1`, for which the “activity change, negative = cytotoxicity” value is -28%.

For the molecule `COCCOCCOC`, the Potency result was “inactive”.

Take `CC(C)=CCC/C(C)=C/CO`: the Potency result is “inactive”.

With `Cc1cccc(C)c1O`, the Potency result was “inactive”.

In the case of `C[C@]12CC[C@@H]3c4ccc(O)cc4C[C@@H](CCCCCCCCCS(=O)CCCC(F)(F)C(F)(F)F)[C@H]3[C@@H]1CC[C@@H]2O` (stereo not given in full), the Potency result was “inactive”.

Turning to `CC(=O)Oc1ccccc1C(=O)O`, the Potency result was “inactive”.

The values are drawn from PubChem BioAssay (Tox21).
